Assay outcomes as filed in PubChem BioAssay.
An excerpt weighted towards active compounds, which were near 4% of everything screened.
Peg3 prom inh – inhibitors of Peg3 promoter; HeLa PEG-Prom luciferase reporter, luminescence, overnight; inhibition, % at 20 µM; 360,000 compounds, 1.7% hits;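 active = inhibition of at least 50% at 20 µM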
CF NFkB block – cystic fibrosis NF-kB activation inhibition. KKLEB NF-kB-GFP reporter, PAF-induced, GFP fluorescence overnight. inhibition, % at 5 µM. 360,000 compounds, 0.86% hits;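 active = at least 50% inhibition at 5 µM, scaled per plate between neutral and stimulator controls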;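 also: PAF is a Pseudomonas aeruginosa culture filtrate used as stimulus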
TWEAK Fn14 block – blocks TWEAK-Fn14 interaction in a reporter cell assay; inhibition, % at 10 µM; 360,000 compounds, 2% hits; TWEAK-stimulated Fn14 reporter cells, luciferase luminescence, 8 h; in the data active = inhibition above about 50%
HIF-2a inh – HIF-2a inhibition; 360,000 compounds, 0.72% hits; inhibition, % at 18.8 µM; AID 624352; 786-0 RCC cells HIF-2a reporter, luciferase luminescence, overnight;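 active = inhibition of the luminescence signal of 40% or more relative to plate controls, in a single-dose primary screen at 18.75 µM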
TROY signal inh – inhibitors of TROY-dependent NF-kB signaling; Q293 LMP1-TROYcd NF-kB luciferase reporter, 4 h; inhibition, % at 10 µM; 360,000 compounds, 0.98% hits; AID 1347056;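 active = compounds whose plate-normalised and pattern-corrected inhibition of the luciferase reporter signal at the single screening dose is 50% or more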
KKLEB tox – reduces viability of KKLEB cystic fibrosis airway cells; AID 602141; KKLEB CF airway cells viability, ATPlite luminescence, overnight; hits give low values; cells stimulated with P. aeruginosa culture filtrate; activity change (cytotoxicity), % at 5 µM; 360,000 compounds, 0.36% hits;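 active = corrected activity change at or below -50% at 5 µM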
Hits are given with their value; n = inactive; x = no result given.

SMILES | Peg3 prom inh | CF NFkB block | TWEAK Fn14 block | HIF-2a inh | TROY signal inh | KKLEB tox
O=[N+]([O-])c1cccc(/C=N/Nc2nc(N3CCOCC3)nc(N3CCOCC3)n2)c1 | n | n | n | n | n | n
C/C(=N\Nc1ccc(S(N)(=O)=O)cc1[N+](=O)[O-])c1ccc2c(c1)OCO2 | n | n | n | n | n | n
Cc1cccc(C(=O)Nc2nc(C)c(C(=O)Nc3ccc4c(c3)CCC4)s2)c1 | n | n | 52 | n | n | n
CCOC(=O)N1CCN(c2ncnc3c2[nH]c2ccc(F)cc23)CC1 | n | n | n | n | n | n
COc1ccc2cc3cc(C(=O)N4CCCCCC4)oc3nc2c1 | n | n | 54 | n | n | n
Cc1ccc(-n2nnc(-c3cccnc3Cl)n2)cc1 | n | n | n | n | n | n
COP(C)(=O)c1c(C)nn(-c2ccccc2)c1C (stereo not given) | n | n | 69 | n | x | n
CCOC(CNCc1cc(C)c2[nH]c3ccccc3c2c1C)OCC | 74.0 | n | n | n | n | n
O=C(C1CCCN(C2CC(=O)N(c3ccc(Cl)cc3)C2=O)C1)N1CCCC1 (stereo not given) | n | n | n | n | n | n
O=C(NCCCNC(=O)c1ccco1)c1ccc(Cl)c(Cl)c1 | 53 | n | n | n | n | n
CCOC(=O)c1ccc2ncc(C(=O)OCC)c(Nc3ccc(N4CCOCC4)cc3)c2c1 | 88 | 65 | 53 | n | n | n
COc1cc(C(=O)NC2CCN(C)CC2)ccc1Nc1ncc2c(n1)N(CCc1ccccc1)CCC(=O)N2C | n | n | n | n | n | n
FC(F)(F)c1ccnc(N2CCN(Cc3cnc(-c4ccccc4)[nH]3)CC2)c1 | n | n | n | n | n | n
Cc1nn(-c2ccccc2)c(C)c1/C=N/NC(=O)CSc1nnc(SCc2ccccc2Cl)s1 | n | n | n | n | n | n
COc1cc2c(O)c3c(c(-c4ccc5c(c4)OCO5)c2cc1OC)C(=O)OC3 | 81 | 76 | n | n | n | -73
Cc1ccc(CN(C)C(=O)CN2C(=O)NC3(CCCC3)C2=O)o1 | n | n | n | n | n | n
Cc1nc(N2CCN(C(=O)COc3ccccc3)CC2)c2c(C)c(C)sc2n1 | n | n | 50.2 | n | n | n
C/C(=N\NC(=S)NC(C)C)c1ccc(Cl)c([N+](=O)[O-])c1 | n | n | n | n | n | n
Cc1cccc(NC(=O)C2CCN(S(=O)(=O)c3ccc(Cl)cc3)CC2)n1 | n | n | n | n | n | n
Oc1ccc(C[C@H]2CNC(=S)N2CC2CCCN2C[C@H](Cc2ccc(O)cc2)N2C[C@H](Cc3ccccc3)N(CCc3ccccc3)C2=S)cc1 (stereo not given in full) | n | n | 55 | n | n | n
Cc1cc(/C=C2\C(=N)N3N=C(C(C)C)SC3=NC2=O)c(C)n1Cc1ccccc1 | n | n | n | n | n | n
S=C1Nc2ccccc2CS1 | n | n | n | n | n | n
CC(=O)OCC(=O)[C@@]1(O)CCC2C3CCC4=CC(=O)CCC4(C)C3C(=O)CC21C (stereo not given in full) | n | n | n | n | n | n
CC(C)C(=O)NC(c1ccco1)c1ccc2cccnc2c1O (stereo not given) | 53 | n | n | n | n | n
C[C@@H]1CN([C@H](C)CO)C(=O)c2cc(NS(=O)(=O)c3ccc(F)cc3)ccc2O[C@@H]1CN(C)Cc1ccc(Cl)c(Cl)c1 | 52 | n | n | n | n | n
SMILES | Peg3 prom inh | CF NFkB block | TWEAK Fn14 block | HIF-2a inh | TROY signal inh | KKLEB tox
O=C1N=c2ccccc2=C1c1sc(=S)n(Cc2ccccc2Cl)c1O | 83 | n | n | n | n | n
Cc1ccc(NC(=O)Cn2c(O)c(N=NC(=O)c3cc4ccccc4cc3O)c3ccccc32)cc1 | 97 | n | n | n | n | n
CC1CCN(Cc2c(C(=O)N/N=C/c3ccccc3O)nnn2-c2nonc2N)CC1 | 66.3 | n | n | n | n | n
Cc1nn(-c2ccccc2)c(C)c1/C=N/NC(=O)CSc1nc2ccccc2c(=O)n1-c1ccc(Br)cc1 | 58 | n | n | n | n | n
CCCCC(NC(=O)Cc1c(C)c2cc3c4c(oc3c(C)c2oc1=O)CCCC4)C(=O)O (stereo not given) | n | n | n | n | n | n
COc1ccc(/C=C2\SC(=S)N(CCCC(=O)N3CCCCC3CCO)C2=O)cc1 (stereo not given) | n | n | n | 83 | n | n
COc1cccc(-n2c(N)c(C(=O)Nc3c(C)n(C)n(-c4ccccc4)c3=O)c3nc4ccccc4nc32)c1 | 60 | n | n | n | n | n
